Measured values reported in PubChem BioAssay AID1159580 (chemical genetic matrix, 2015).
Where “and” joins values, the source holds several entries; their conditions need not be identical. Identical values can stand only once. In all, about 5,500 compounds went through this assay and about 2,000 (36%) were called active. Not shown: some 18% with an inconclusive outcome. Rule as the data show it: active = normalized growth mostly below about 0.91 (no sharp cut-off); inconclusive = no clear call, values can overlap the other calls; inactive = mostly above about 0.92. The list shows a part of the results.

Test: chemical genetic growth profiling, strain panel (AID 1159580);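 also: tested at 20 µM; growth read once vehicle control cultures reached saturation at 30 °C; 1 = growth at the plate median or of vehicle wells; lower values mean less growth of the strain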
Details: S. cerevisiae deletion strains, growth OD

Measured: normalized growth

Cc1cc(O)cc(O)c1C(=O)O
inactive: locus YAL021C, strain ccr4, hits give low values 0.972 | locus YAL026C, strain drs2, hits give low values 1.05 | locus YAL030W, strain snc1, hits give low values 1.02 | locus YBL061C, strain skt5, hits give low values 1.02 | locus YBR009C, strain hhf1, hits give low values 1.01 | locus YBR021W, strain FUR4, hits give low values 1.02 | locus YBR023C, strain chs3, hits give low values 1.02 | locus YBR171W, strain sec66, hits give low values 1.02 | locus YBR229C, strain ROT2, hits give low values 1.02 | locus YBR231C, strain swc5, hits give low values 1 | locus YBR279W, strain paf1, hits give low values 1.02 | locus YCL011C, strain gbp2, hits give low values 1.01 | locus YCL016C, strain dcc1, hits give low values 0.984 | locus YCL029C, strain bik1, hits give low values 1 | locus YCL061C, strain MRC1, hits give low values 1.03 | locus YCL069W, strain vba3, hits give low values 1.01 | locus YCR088W, strain abp1, hits give low values 1.02 | locus YDL005C, strain med2, hits give low values 1.03 | locus YDL035C, strain GPR1, hits give low values 1.04 | locus YDL040C, strain nat1, hits give low values 1.02 | locus YDL074C, strain BRE1, hits give low values 1.03 | locus YDL101C, strain DUN1, hits give low values 1 | locus YDL134C, strain PPH21, hits give low values 1.04 | locus YDL185W, strain tfp1, hits give low values 0.988 | locus YDL192W, strain arf1, hits give low values 1.04 | locus YDR001C, strain nth1, hits give low values 1.02 | locus YDR069C, strain doa4, hits give low values 1.03 | locus YDR101C, strain arx1, hits give low values 1.04 | locus YDR137W, strain rgp1, hits give low values 1.03 | locus YDR159W, strain sac3, hits give low values 1.06 | locus YDR162C, strain NBP2, hits give low values 1.01 | locus YDR195W, strain ref2 0.986 | locus YDR297W, strain sur2, hits give low values 1.02 | locus YDR318W, strain mcm21, hits give low values 1.01 | locus YDR334W, strain swr1, hits give low values 1.02 | locus YDR335W, strain msn5, hits give low values 1.02 | locus YDR388W, hits give low values 1 | locus YDR392W, strain spt3, hits give low values 0.897 | locus YDR502C, strain sam2, hits give low values 0.997 | locus YEL003W, strain gim4, hits give low values 1.01 | locus YEL037C, strain rad23, hits give low values 1.01 | locus YEL061C, strain CIN8 (second series), hits give low values 1.01 | locus YEL061C, strain CIN8, hits give low values 1.01 | locus YER015W, strain faa2, hits give low values 1.01 | locus YER016W, strain bim1, hits give low values 1.02 | locus YER110C, hits give low values 0.982 | locus YER111C, strain swi4, hits give low values 1.01 | locus YER155C, strain BEM2 (second series), hits give low values 1.02 | locus YER155C, strain BEM2, hits give low values 1 | locus YER167W, strain BCK2, hits give low values 1.01 | locus YFR010W, strain ubp6, hits give low values 1.02 | locus YGL078C, strain dbp3, hits give low values 0.964 | locus YGL086W, strain mad1, hits give low values 1.01 | locus YGL167C, strain pmr1, hits give low values 1.02 | locus YGL173C, strain kem1, hits give low values 1.04 | locus YGL227W, strain vid30, hits give low values 1.01 | locus YGL240W, strain doc1, hits give low values 1.02 | locus YGL248W, strain PDE1, hits give low values 1.03 | locus YGL253W, strain hxk2, hits give low values 1.05 | locus YGR078C, strain PAC10, hits give low values 1.03 | locus YGR135W, strain pre9, hits give low values 0.96 | locus YGR252W, strain gcn5, hits give low values 1.06 | locus YHR013C, strain ard1, hits give low values 1.02 | locus YHR027C, strain rpn1, hits give low values 1.01 | locus YHR030C, strain SLT2, hits give low values 1.1 | locus YHR079C, strain IRE1 (second series), hits give low values 1 | locus YHR079C, strain IRE1, hits give low values 1.08 | locus YHR094C, strain hxt1, hits give low values 1.01 | locus YHR129C, strain ARP1, hits give low values 1.02 | locus YHR142W, strain chs7, hits give low values 1.01 | locus YHR200W, strain rpn10, hits give low values 1 | locus YIL066C, strain RNR3, hits give low values 1.03 | locus YIL073C, strain SPO22, hits give low values 1 | locus YIL125W, strain kgd1, hits give low values 0.993 | locus YIR030C, strain dcg1, hits give low values 1.01 | locus YJL092W, strain hpr5, hits give low values 1.02 | locus YJL095W, strain BCK1 (second series), hits give low values 1.02 | locus YJL095W, strain BCK1, hits give low values 1.04 and 1.07 | locus YJL115W, strain asf1, hits give low values 1.02 | locus YJL129C, strain trk1, hits give low values 1.03 | locus YJL134W, strain LCB3, hits give low values 1.01 | locus YJL154C, strain vps35, hits give low values 1.01 | locus YJL164C, strain tpk1, hits give low values 0.997 | locus YJL166W, strain qcr8, hits give low values 1.03 | locus YJL168C, strain set2, hits give low values 1.02 | locus YJL187C, strain SWE1 (second series), hits give low values 1.01 | locus YJL187C, strain SWE1, hits give low values 1.02
